PubChem BioAssay (NCI)
This is part of a sample that, as a whole, favours compounds with a hit. Of some 79,000 tested, about 15% had one in any assay. A number with no mark means an inactive call. Calls of active or inactive are those of the source. No stated cut-off is given here; in the data, active means growth inhibition above about 70%; inactive means the rest.

Columns and labels:
[1] = NCI Yeast Anticancer Drug Screen. Data for the rad50 strain (AID 155);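 further: 0% = growth of vehicle-only cultures of the same strain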; settings: S. cerevisiae rad50 strain growth inhibition; at 50.0 µM; active compounds read high
Summary of the method: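 Growth of the mutant yeast was measured after compound exposure and referenced to vehicle-treated cultures.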

[2] = NCI Yeast Anticancer Drug Screen. Data for the mec2-1 strain (AID 157); settings: S. cerevisiae mec2-1 strain, at 50.0 µM, active compounds read high
Summary of the method: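 Using mec2-1 yeast: add compound, measure growth, express inhibition versus vehicle-treated cultures.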

[3] = NCI Yeast Anticancer Drug Screen. Data for the sgs1 mgt1 strain (AID 161);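 further: 0% = growth of cultures given vehicle only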; settings: S. cerevisiae sgs1 mgt1 strain, at 50.0 µM, active compounds read high
Summary of the method: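 Compounds are added to genetically altered yeast, and growth is compared with cultures given vehicle alone to give percent inhibition.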

[4] = NCI Yeast Anticancer Drug Screen. Data for the cln2 rad14 strain (AID 165);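 further: 0% = growth equal to vehicle treated cultures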; settings: S. cerevisiae cln2 rad14 strain, at 50.0 µM, active compounds read high
Summary of the method: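 Yeast strain cln2 rad14, bearing defects in cell cycle control and DNA repair, serves as the test system; values reflect growth inhibition compared with vehicle.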

[5] = NCI Yeast Anticancer Drug Screen. Data for the bub3 strain (AID 167); settings: S. cerevisiae bub3 mutant strain, at 50.0 µM, active compounds read high
Summary of the method: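 Whole-cell yeast assay. The mutant strain was incubated with compounds, and growth inhibition was determined by comparison with vehicle-treated cells.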

[6] = NCI Yeast Anticancer Drug Screen. Data for the mlh1 rad18 strain (AID 175); settings: S. cerevisiae mlh1 rad18 strain growth inhibition; at 50.0 µM; active compounds read high
Summary of the method: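 Steps: expose repair-defective yeast to compound; measure growth; express inhibition against vehicle-treated controls.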

SMILES | growth inhibition [1] | growth inhibition [2] | growth inhibition [3] | growth inhibition [4] | growth inhibition [5] | growth inhibition [6]
CN(C)C(=O)CC(O)c1ccccc1 (stereo unspecified) | 13.9% | -9.95% | 1.6% | -30.2% | -2.55% | 4.75%
O=[N+]([O-])c1ccc(C2=NCC=CCO2)cc1 | 18% | 16.2% | 7.55% | -6.55% | 4.5% | 12.8%
c1cncc(Cc2nc3ccccc3[nH]2)c1 | -26.9% | -2.5% | -22.9% | -11.7% | -5.1% | -34%
CCOC(=O)C1C(=O)CC(O)(c2ccccc2)C(C(=O)OCC)C1c1ccc(OC)cc1 (stereo unspecified) | -17.9% | -13.2% | -6.65% | -31.1% | 6.95% | -3.7%
Cc1ccc2ccc(=O)oc2c1 | 7.9% | 1.05% | 2.85% | 7.45% | 13.8% | 6.85%
O=[N+]([O-])C(Cl)C(Cl)C(Cl)=C(Cl)Cl (stereo unspecified) | 23.9% | 17.1% | 51% | 35.8% | 60.8% | 52.2%
Cc1cc(C)c2ccc(=O)[nH]c2n1 | -2.8% | -9% | 2.6% | -3.05% | 8.75% | 8.2%
O=C(Nc1ccccc1)Nc1ccccc1C(=O)O | -5.8% | -22% | -16.4% | -54.6% | -16.2% | -31.3%
C/C(=N\N(c1ccccc1)c1ccccc1)c1c(O)cc(C)oc1=O | -25.8% | 8.2% | 12.9% | -27.4% | 3.05% | 14.8%
CC1=CC[N+](C)(C)C(C(N)=O)C1 (stereo unspecified) | -5% | -12.8% | -17.2% | 9.95% | 20.9% | -18.1%
Cc1cc2c(=O)c3ccccc3oc2c(C(=O)O)c1C | -6.75% | -6.25% | -50.6% | 12% | -1.9% | -4.15%
NC(=O)N=P(c1ccccc1)(c1ccccc1)c1ccccc1 | -9.9% | 12.6% | -6% | 7.75% | 3% | -12.9%
N#Cc1cccc(N2C(=O)c3c(c(-c4ccccc4)c(-c4ccc(Sc5ccc(-c6c(-c7ccccc7)c7c(c(-c8ccccc8)c6-c6ccccc6)C(=O)N(c6cccc(C#N)c6)C7=O)cc5)cc4)c(-c4ccccc4)c3-c3ccccc3)C2=O)c1 | -48.6% | -44.2% | -41% | -14.8% | -68.8% | -60.8%
Nc1c2c(cc3c1C(=O)c1ccccc1C3=O)OCO2 | 47.8% | 20% | 29.4% | 16.2% | 22% | 39%
O=C1NC(C(=O)O)CC1O (stereo unspecified) | 4.1% | 23.9% | 5.05% | 14.2% | 17.9% | 17.6%
Cc1cc2c(c(C(=O)NCC(=O)O)c1)Oc1c(cc(C)cc1C(=O)NCC(=O)O)S2 | -17% | 20.1% | -4.95% | 14.8% | -29.9% | 20.9%
Cc1cc(C)nc(NC(=O)COc2ccc(Cl)cc2)c1 | -15.7% | 5.95% | -20.8% | -39.7% | -37.5% | -14.8%
O=C(c1ccccc1)c1cc(Br)c2cccc3c2c1CC3 | 11.6% | -7.6% | -1.5% | 14.3% | 20.4% | -3%
CCn1cc(C(=O)C(=O)N(C)C)c2ccccc21 | 13.2% | -7.75% | -2.5% | -3.35% | 17.2% | 1.95%
O=C(O)C(=O)Cc1c[nH]c2ccccc12 | 1.2% | -7.55% | 29.4% | 7.3% | -11.1% | -3.7%
COC(=O)c1cccc2cnccc12 | 2.2% | -5.7% | 3.6% | -48% | 7.65% | 3.75%

SMILES | growth inhibition [1] | growth inhibition [2] | growth inhibition [3] | growth inhibition [4] | growth inhibition [5] | growth inhibition [6]
CCOc1ccc(NC(=O)CC2SC(N)=NC2=O)cc1 (stereo unspecified) | -15.2% | -35.5% | -1.9% | 8.5% | -2.8% | -0.6%
COc1ccc(C(Nc2ccccn2)c2cc(C(C)(C)C)cc(C(C)(C)C)c2O)cc1 (stereo unspecified) | 43.6% | -2.95% | 9.45% | 12.4% | 41.9% | 38.8%
CN(N=O)C(=O)NCCSc1ncnc2nc[nH]c12 | 9.75% | 13.1% | -2.25% | -108% | -2.5% | -17.2%
N#CCCOC(=O)Nc1cccc(Cl)c1 | 41.7% | 15.4% | 27.3% | 7.3% | -7.2% | 33.6%
CC(=NCCN(CCN=C(C)c1c(O)cc(C)oc1=O)CCN=C(C)c1c(O)cc(C)oc1=O)c1c(O)cc(C)oc1=O | 22.4% | -4.3% | 1.8% | 11.4% | 6.3% | 21.8%
CC(=O)Nc1cc2c(cc1C=O)OCO2 | 19.6% | 9.7% | -0.6% | -32.3% | -2.5% | 11.3%
Cc1cccc(NC(=O)CCCCCCCCC(=O)Nc2cccc(C)c2C)c1C | -4.8% | 0.7% | -2.3% | -41.4% | -2.05% | 12.2%
CS(=O)(=O)OC1COCC1OS(C)(=O)=O (stereo unspecified) | 8% | 6.15% | 9.05% | -0.8% | -5.3% | -6.1%
COc1cc(NCCC(=O)O)c2ncccc2c1 | -25.1% | -19.2% | -41.9% | -18.8% | -24.2% | 0.7%
COc1ccc(/C=N/NC(=O)c2ccc(N)cc2)cc1 | -1.65% | 3% | 14.4% | -15.9% | 22.4% | 8.75%
C=C(Cl)C(Cl)(CBr)CCC(Cl)C(C)C (stereo unspecified) | 65% | 15.5% | 85.2% (active) | 73.7% (active) | 75.6% (active) | 72% (active)
O=C(O)CSc1n[nH]c(-c2ccco2)n1 | -4.05% | 4.25% | 3% | 14.1% | 11.1% | 7.7%
CC(C)(C)c1ccc(-c2nc3ccc([N+](=O)[O-])cc3c(=O)o2)cc1 | 12.1% | 15.8% | 35% | -13.1% | 16.1% | 33.5%
NS(=O)(=O)c1ccc(NCc2cnc3ccccc3c2)cc1 | -4.65% | -22.3% | 12% | -5.25% | 4.1% | 27.4%
CC(=O)N/N=C/c1ccc(C)cc1 | 6.6% | -1.3% | -11.1% | -0.9% | -11.8% | 1.75%
NC(=O)COc1ccccc1 | -14.5% | -8.75% | -1.1% | 14.6% | -0.15% | 27.9%
Clc1ccc2c(c1)nnn2OC1CCCC1 | 10.4% | -3.7% | -11.1% | -24.9% | -10.8% | -6.8%
O=C(/C=C/c1ccccc1)[c-]1[c-][c-][c-][c-]1.[Fe].[c-]1[c-][c-][cH-][c-]1 | 10.9% | 11.6% | 9.05% | 8.1% | 13.8% | 13.2%
CCOC(=O)C(C)c1nc2cc(C(F)(F)F)ccc2[nH]c1=O (stereo unspecified) | 3.55% | 7.1% | 8.1% | 7.5% | 19.7% | -21.2%
COC(=O)/C(C#N)=C1\NC(=O)c2ccccc21 | 30.1% | 16.1% | 11.6% | 30.8% | 11.5% | 26%
